# Experimental data: ChEMBL document CHEMBL1157539, “Thousands of chemical starting points for antimalarial lead identification” (Nature, 2010)
# How the values were obtained:
# Assay type in all cases: functional
# Plasmodium falciparum [1] = experiment: GSK_TCMDC: Inhibition of Plasmodium falciparum 3D7 in whole red blood cells, using parasite LDH activity as an index of growth. Test compounds present at 2uM
# Plasmodium falciparum [2] = experiment: GSK_TCMDC: Inhibition of Plasmodium falciparum Dd2 in whole red blood cells, using parasite LDH activity as an index of growth. Test compounds present at 2uM
# HepG2 = experiment: GSK_TCMDC: Percent inhibition of human HepG2 cell line. Test compounds present at 10uM.
structure (smiles),measurement,setting,value
COc1ccc(-c2cc(C(=O)N[C@@H](CC3CCCCC3)C(=O)NCCN3CCCCC3)ccc2O)cc1,Inhibition,Plasmodium falciparum [1],98%
same,Inhibition,Plasmodium falciparum [2],72%
same,Inhibition,HepG2,3%
CN1CCN(c2ccnc3ccc(NC(=O)Nc4ccccc4Br)cc23)CC1.Cl,Inhibition,Plasmodium falciparum [1],100%
same,Inhibition,Plasmodium falciparum [2],95%
same,Inhibition,HepG2,4%
O=C(O)c1ccc(-c2cnc3ccc(NC4CCC(O)CC4)nn23)cc1 (stereo unspecified),Inhibition,Plasmodium falciparum [1],98%
same,Inhibition,Plasmodium falciparum [2],90%
same,Inhibition,HepG2,9%
Cc1cc2nc(-c3ccc(/C=C/C(=O)NC4CCN(Cc5ccccc5)CC4)cc3)[nH]c2cc1C,Inhibition,Plasmodium falciparum [1],98%
same,Inhibition,Plasmodium falciparum [2],89%
same,Inhibition,HepG2,18%
COc1ccc2nccc([C@@H](O)CN3CCC(NCc4cc5cc(OC(F)(F)F)ccc5[nH]4)CC3)c2c1.O=C(O)C(=O)O,Inhibition,Plasmodium falciparum [1],100%
same,Inhibition,Plasmodium falciparum [2],82%
same,Inhibition,HepG2,49%
CN1CCCN(Cc2cccc(-c3ccc(CNC(=O)c4cccc(Cl)c4)c(F)c3)c2)CC1.O=C(O)C(F)(F)F,Inhibition,Plasmodium falciparum [1],96%
same,Inhibition,Plasmodium falciparum [2],38%
same,Inhibition,HepG2,56%
Cl.N#Cc1ccc2c(c1)CCN(CCC1CCC(NC(=O)Nc3cnc4ccccc4c3)CC1)C2 (stereo unspecified),Inhibition,Plasmodium falciparum [1],93%
same,Inhibition,Plasmodium falciparum [2],9%
same,Inhibition,HepG2,14%
CCOC(=O)c1ccc(NC(=O)N[C@@H](Cc2ccccc2)C(=O)NC2CCN(Cc3ccc(OCCCN(C)C)cc3)C2)cc1 (stereo partly specified),Inhibition,Plasmodium falciparum [1],91%
same,Inhibition,Plasmodium falciparum [2],8%
same,Inhibition,HepG2,5%
CCOc1cc(C(=O)NCCN(CC)c2cccc(C)c2)ccc1-c1nc2cc(Cl)ccc2[nH]1,Inhibition,Plasmodium falciparum [1],100%
same,Inhibition,Plasmodium falciparum [2],80%
same,Inhibition,HepG2,0%
COc1ccc2c(=NN=Cc3c(OC)ccc4ccccc34)cc(C)[nH]c2c1,Inhibition,Plasmodium falciparum [1],100%
same,Inhibition,Plasmodium falciparum [2],85%
same,Inhibition,HepG2,7%
C#CCCC(=O)Nc1cccc(-c2cccc(-c3nc4cccc(C)c4[nH]3)c2)c1,Inhibition,Plasmodium falciparum [1],97%
same,Inhibition,Plasmodium falciparum [2],29%
same,Inhibition,HepG2,30%
O=C(CCCCCNC(=O)c1ccc(O)c(-c2ccc(Cl)c(Cl)c2)c1)NCCN1CCCC1,Inhibition,Plasmodium falciparum [1],90%
same,Inhibition,Plasmodium falciparum [2],2%
same,Inhibition,HepG2,0%
CCOc1cc(OCC)c2ccccc2c1CNCCCCCCNCc1c(OCC)cc(OCC)c2ccccc12.CS(=O)(=O)O,Inhibition,Plasmodium falciparum [1],100%
same,Inhibition,Plasmodium falciparum [2],89%
Cl.Cl.N=C(N)Nc1ccc(Cc2ccc(NC(=N)N)cc2)cc1,Inhibition,Plasmodium falciparum [1],93%
same,Inhibition,Plasmodium falciparum [2],94%
same,Inhibition,HepG2,35%
CS(=O)(=O)O.Nc1nc(NCC2CCC(CNS(=O)(=O)c3cccc4ccccc34)CC2)nc2ccccc12 (stereo unspecified),Inhibition,Plasmodium falciparum [1],97%
same,Inhibition,Plasmodium falciparum [2],42%
same,Inhibition,HepG2,9%
O=C(NCC1CCN(Cc2ccc3c(c2)OCCO3)C1)c1cc(-c2cccc(C(F)(F)F)c2)cs1.O=C(O)C(F)(F)F (stereo unspecified),Inhibition,Plasmodium falciparum [1],100%
same,Inhibition,Plasmodium falciparum [2],1%
same,Inhibition,HepG2,31%
N=C(N)NC(=O)Nc1cc(F)c(Cl)c(Cl)c1,Inhibition,Plasmodium falciparum [1],100%
same,Inhibition,Plasmodium falciparum [2],100%
CCCCSc1ccc(CNCCCCCCNCc2ccc(SCCCC)c3ccccc23)c2ccccc12.CS(=O)(=O)O,Inhibition,Plasmodium falciparum [1],94%
same,Inhibition,Plasmodium falciparum [2],48%
NC1=NC(Cc2ccccc2)(c2ccncc2)C(=O)N1CCCc1ccccc1 (stereo unspecified),Inhibition,Plasmodium falciparum [1],86%
same,Inhibition,Plasmodium falciparum [2],1%
same,Inhibition,HepG2,1%
Cc1ccc(/C=C/C(=O)NCCCCCN2CCCN(C(=O)Nc3ccc(Cl)c(Cl)c3)CC2)cc1,Inhibition,Plasmodium falciparum [1],95%
same,Inhibition,Plasmodium falciparum [2],1%
same,Inhibition,HepG2,24%
CCCCCCCC1CCN(C[C@H](O)c2ccnc3ccc(OC)cc23)CC1.O=C(O)C(=O)O,Inhibition,Plasmodium falciparum [1],94%
same,Inhibition,Plasmodium falciparum [2],81%
same,Inhibition,HepG2,23%
CCCCCCC(C)c1cc(OCCN(CC)CC)c2c(c1)OC(C)(C)C=C2c1ccncc1.Cl (stereo unspecified),Inhibition,Plasmodium falciparum [1],90%
same,Inhibition,Plasmodium falciparum [2],71%
same,Inhibition,HepG2,14%
Cc1ccc(NC(=O)C(C)Sc2nnc(-c3ccccc3Br)[nH]2)cc1 (stereo unspecified),Inhibition,Plasmodium falciparum [1],89%
same,Inhibition,Plasmodium falciparum [2],90%
same,Inhibition,HepG2,2%
Cc1cc(N[C@@H](Cc2ccccc2)C(=O)NCc2cccs2)nc(NCCc2ccc(F)cc2)n1.O=C(O)C(F)(F)F,Inhibition,Plasmodium falciparum [1],100%
same,Inhibition,Plasmodium falciparum [2],83%
same,Inhibition,HepG2,3%
CC(C)N(Cc1ccccc1)C(=O)CN1C(=O)COc2ccc(S(=O)(=O)N3CCCCCC3)cc21,Inhibition,Plasmodium falciparum [1],99%
same,Inhibition,Plasmodium falciparum [2],99%
same,Inhibition,HepG2,0%
COc1ccccc1CCNc1nc(C)cc(N[C@@H](CC(C)C)C(=O)Nc2ccccc2)n1.O=C(O)C(F)(F)F,Inhibition,Plasmodium falciparum [1],100%
same,Inhibition,Plasmodium falciparum [2],76%
same,Inhibition,HepG2,16%
CCOC(=O)c1cccc(NC(=O)Nc2cc(C)nc3ccccc23)c1,Inhibition,Plasmodium falciparum [1],100%
same,Inhibition,Plasmodium falciparum [2],90%
same,Inhibition,HepG2,14%
NC1CCCN(Cc2ccc(-c3ccc(-c4nc5ccccc5[nH]4)s3)cc2)C1.O=C(O)C(F)(F)F (stereo unspecified),Inhibition,Plasmodium falciparum [1],100%
same,Inhibition,Plasmodium falciparum [2],99%
same,Inhibition,HepG2,40%
